{"source": "PubChem BioAssay AID504467", "about": "(National Center for Advancing Translational Sciences (NCATS), 2011)", "note": "About 7,700 (2.3%) of roughly 330,000 compounds were called active. About 26% were inconclusive and are not listed. Calls come from the whole dose curve; as a rule, active = well fitted inhibition curve with a large enough effect; inconclusive = small, poorly fitted or top-dose-only effect, or effect the other way; inactive = flat fitted curve, though single readings scatter. What follows is part of a selection rich in actives, with near analogues and random picks from the rest. Entries that show only a call come without a potency. Potency is the fitted concentration of half-maximal effect."}
{"assay": "qHTS screen for small molecules that inhibit ELG1-dependent DNA repair in human embryonic kidney (HEK293T) cells expressing luciferase-tagged ELG1; note: nearly all actives have a fitted effect of over 55% in size", "details": "HEK293T ELG1-luciferase reporter, luminescence, 16 h, DNA damage induced by 5-fluorouridine; series mostly up to 46.1 µM", "method_in_brief": "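Quantitative HTS, concentration-response format. 2,000 cells/well co-treated with 5-fluorouridine and compound, 16 hr in 5% CO2 at 37 °C; ONE-Glo luminescence read after 30 min.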"}
{"smiles": "COc1ccccc1Oc1ccc(S(=O)(=O)Nc2cccnc2)cc1", "Potency": "inactive"}
{"smiles": "O=S1(=O)CCC(NC(=S)SCc2ccccc2Br)C1", "note": "(stereo not given)", "Potency": "inactive"}
{"smiles": "Cc1cccn2c(=O)c(/C=C(\\C#N)C(N)=O)c(N3CCCCCC3)nc12", "Potency": "inactive"}
{"smiles": "COc1cccc(NC(=S)N(CCc2c(C)[nH]c3ccccc23)Cc2ccco2)c1", "Potency": "20.6 µM (active)"}
{"smiles": "COc1ccc(OC)c(Nc2nc3ccccc3n3cnnc23)c1", "Potency": "14.6 µM (active)"}
{"smiles": "CCOC(=O)N1CCN(C(=O)c2cc3c(-c4ccc(Cl)cc4)nn(C)c3s2)CC1", "Potency": "inactive"}
{"smiles": "Cc1cc(C)cc(NC(=O)CCN2C(=O)c3ccccc3C2=O)c1", "Potency": "inactive"}
{"smiles": "CCCCN(CCCC)CCCNC(=O)CN1C(=O)COc2ccc(S(=O)(=O)N3CCC(C)CC3)cc21", "Potency": "inactive"}
{"smiles": "O=C(Nc1ccc(Br)cn1)C1CCN(S(=O)(=O)c2cccs2)CC1", "Potency": "5.8 µM (active)"}
{"smiles": "COc1ccc(CC(=O)NC2CCSc3ccccc32)cc1OC", "note": "(stereo not given)", "Potency": "inactive"}
{"smiles": "CS(=O)(=O)c1ccc2nc(NC(=O)CN3CCCCCC3)sc2c1", "Potency": "inactive"}
{"smiles": "Cc1cccc(C(=O)NCCCN2CCCC2=O)c1", "Potency": "inactive"}
{"smiles": "COc1ccc(S(=O)(=O)N2CCCCC2)cc1NC(=O)COc1ccccc1", "Potency": "inactive"}
{"smiles": "CCCNC(=O)CSc1nc(Cc2ccccc2)nc2ccccc12", "Potency": "inactive"}
{"smiles": "CC(Oc1ccc(Br)cc1)C(=O)NCC(c1ccco1)N1CCCCC1", "note": "(stereo not given)", "Potency": "inactive"}
{"smiles": "CC(C)(C)c1ccc(SCCc2ccncc2)cc1", "Potency": "inactive"}
{"smiles": "Cc1ccc(C)c(S(=O)(=O)N2CCN(CC(=O)Nc3ccc([N+](=O)[O-])cc3)CC2)c1", "Potency": "14.6 µM (active)"}
{"smiles": "CC1Oc2ccccc2N(Cc2cccnc2)C1=O", "note": "(stereo not given)", "Potency": "inactive"}
{"smiles": "CCCNC(=O)CCc1c(C)nc2c(c(C)nn2-c2ccc(C)cc2)c1C", "Potency": "inactive"}
{"smiles": "CCCCCc1c(C)nc(N2CCN(Cc3ccc4c(c3)OCO4)CC2)[nH]c1=O", "Potency": "inactive"}
{"smiles": "O=C(O)/C=C/c1cn(Cc2ccccc2)nc1-c1cccs1", "Potency": "inactive"}
{"smiles": "COc1ccc(NC(=O)Cn2nnc(C(=O)NCCc3ccc(OC)c(OC)c3)c2N)cc1", "Potency": "inactive"}
{"smiles": "CCOC(=O)CCCCCC(=O)Nc1ccc2c(c1)CC(=O)N([C@@H](C)CO)C[C@H](C)[C@@H](CN(C)Cc1ccccc1)O2", "Potency": "inactive"}
{"smiles": "CCn1c(O)c(N=NC(=O)c2cccc(S(=O)(=O)N3CCCCC3)c2)c2ccccc21", "Potency": "23.1 µM (active)"}
{"smiles": "O=C(CCl)NNc1nc(-c2ccccc2)c2cc(Cl)ccc2n1", "Potency": "inactive"}
{"smiles": "COc1ccc(NC(=O)C(C)N2c3cccc4cccc(c34)S2(=O)=O)c(OC)c1", "note": "(stereo not given)", "Potency": "inactive"}
{"smiles": "O=C(NC(=S)Nc1ccccc1N1CCCCC1)c1ccc(F)cc1", "Potency": "inactive"}
{"smiles": "COC(=O)c1c(NC(=O)COC(=O)[C@@H](NS(=O)(=O)c2ccccc2)C(C)C)sc2c1CCC2", "Potency": "25.9 µM (active)"}
{"smiles": "CSc1ncccc1C(=O)Nc1ccc(C)cn1", "Potency": "inactive"}
{"smiles": "COc1cccc(CNC(=O)C(=O)NCCC2CCCCN2S(=O)(=O)c2ccc(C)cc2)c1", "note": "(stereo not given)", "Potency": "inactive"}
{"smiles": "COc1cccc(NC(=O)c2cc(S(=O)(=O)N3CCc4ccccc43)cn2C)c1", "Potency": "inactive"}
{"smiles": "COc1ccc(C(=O)NC2CC(C)(C)Cc3c2cnn3-c2ccccc2C)o1", "note": "(stereo not given)", "Potency": "inactive"}
{"smiles": "CCC(=O)c1cc(F)ccc1OCC(=O)Nc1ccc2c(c1)OCCO2", "Potency": "inactive"}
{"smiles": "CC(=O)c1c(C)oc2ccc(NS(=O)(=O)c3ccc(C(=O)O)cc3)cc12", "Potency": "inactive"}
{"smiles": "COc1ccccc1S(=O)(=O)NCc1ccc(C(=O)N(C)Cc2ccc(F)cc2)cc1", "Potency": "inactive"}
{"smiles": "O=C(CN1CCCCC1)N1c2ccccc2Sc2ccc(C(F)(F)F)cc21", "Potency": "inactive"}
{"smiles": "O=C(Nc1ccc(F)cc1)C1CCCN(S(=O)(=O)c2ccc(-n3cnnn3)cc2)C1", "note": "(stereo not given)", "Potency": "inactive"}
{"smiles": "COc1ccc(CC(=O)Nc2cc(S(=O)(=O)N3CCCCC3)ccc2N2CCN(C)CC2)cc1", "Potency": "inactive"}
{"smiles": "COc1cccc(CNS(=O)(=O)c2ccc3c(c2)N(C(C)=O)CCS3)c1", "Potency": "inactive"}
{"smiles": "O=C(C(NS(=O)(=O)c1cccc2nsnc12)c1ccccc1)N1CCN(c2ccccc2)CC1", "note": "(stereo not given)", "Potency": "16.4 µM (active)"}
{"smiles": "COc1ccccc1NC(=O)C1=C(C)NC2=C(C(=O)CCC2)C1c1ccc(C)o1", "note": "(stereo not given)", "Potency": "inactive"}
{"smiles": "O=C(Nc1ccccc1Cl)/C(Cl)=C(\\Cl)S(=O)c1ccccc1", "note": "(stereo not given)", "Potency": "9.2 µM (active)"}
{"smiles": "O=C(Nc1cccc2ccccc12)N1CCN(Cc2ccc3c(c2)OCO3)CC1", "Potency": "inactive"}
{"smiles": "Cc1ccc(Cl)c(OCC(=O)N(C)CC(=O)Nc2ccc(N3CCOCC3)cc2)c1", "Potency": "inactive"}
{"smiles": "CCCS(=O)(=O)N1CCCC(C(=O)N2CCN(c3ccccc3)CC2)C1", "note": "(stereo not given)", "Potency": "inactive"}
{"smiles": "COc1cccc(CNc2nc(C(F)(F)F)nc3ccccc23)c1", "Potency": "13 µM (active)"}
{"smiles": "COc1ccc(/C(C)=N/Nc2cc(C(F)(F)F)ccc2Cl)c(OC)c1", "Potency": "inactive"}
{"smiles": "CCCCN(C(=O)CSCC(=O)Nc1ccc(OC)cc1)c1c(N)n(CCC)c(=O)[nH]c1=O", "Potency": "inactive"}
{"smiles": "CCOCCCN(C)C1CCN(C(=O)c2oc3ccccc3c2NC(=O)COc2cccc(C)c2)CC1", "Potency": "inactive"}
{"smiles": "CC1CCCCC1NCC(=O)Nc1ccccc1C(=O)Nc1ccccc1", "note": "(stereo not given)", "Potency": "inactive"}
{"smiles": "CCOC(=O)N1CCN(Cc2nc3c(c(=O)n(C)c(=O)n3C)n2Cc2ccccc2)CC1", "Potency": "10.3 µM (active)"}
{"smiles": "CC(=O)N1CCCc2cc(S(=O)(=O)N3CCCC(C(=O)N4CCN(c5cccc(Cl)c5)CC4)C3)ccc21", "note": "(stereo not given)", "Potency": "20.6 µM (active)"}
{"smiles": "Cn1c(=O)oc2cc(S(=O)(=O)N3CCC(C(=O)Nc4ccc(OC(F)(F)F)cc4)CC3)ccc21", "Potency": "inactive"}
{"smiles": "CCOC(=O)c1ccc(N/C(=N/S(=O)(=O)c2ccccc2)c2ccccc2)cc1", "Potency": "inactive"}
{"smiles": "O=C(O[C@@H]1[C@H](Cc2ccccc2)NS(=O)(=O)[C@H]2C[C@@H]3C=C[C@]12O3)c1ccccc1Br", "Potency": "inactive"}
{"smiles": "COc1ccc(NS(=O)(=O)c2ccc(Oc3c(C#N)cccc3C#N)cc2)cc1", "Potency": "2.31 µM (active)"}
{"smiles": "Cc1ccc(C)c(S(=O)(=O)N2CCN(C(=O)Nc3ccccc3)CC2)c1", "Potency": "inactive"}
{"smiles": "COc1cc(Cl)c(C)cc1NC(=O)CSc1nnc(CN2CCCC2)o1", "Potency": "inactive"}
{"smiles": "O=C(C1CCC(=O)N(C2CC2)C1)N1CCN(c2ccc(Cl)cc2)CC1", "note": "(stereo not given)", "Potency": "inactive"}
{"smiles": "CC(C#N)(NC(=O)CN1CCN(S(=O)(=O)c2cc(C(F)(F)F)ccc2Cl)CC1)C1CC1", "note": "(stereo not given)", "Potency": "inactive"}
{"smiles": "CCC1(C)NC(=O)N(CC(=O)N2CCN(c3cccc(Cl)c3)CC2)C1=O", "note": "(stereo not given)", "Potency": "inactive"}
{"smiles": "Cc1c(C(=O)N2CCOCC2)[nH]c2ccc(OCc3ccccc3)cc12", "Potency": "18.4 µM (active)"}
{"smiles": "CN(C(=O)COc1ccccc1)c1nnc(-c2ccncc2)s1", "Potency": "inactive"}
{"smiles": "CCOC(=O)C1CCN(c2ncnc3c2c(-c2ccccc2)cn3-c2ccc(C)cc2)CC1", "Potency": "14.6 µM (active)"}
{"smiles": "CCCCn1c(N)c(N(CC(C)C)C(=O)c2ccc(-n3c(C)ccc3C)cc2)c(=O)[nH]c1=O", "Potency": "inactive"}
{"smiles": "C=CCn1c(SCn2nnc3ccccc3c2=O)nnc1-c1ccc(Cl)cc1", "Potency": "inactive"}
{"smiles": "CCOc1ccc(C(C(=O)NC2CCCC2)N(C(=O)c2snc(C(N)=O)c2N)C2CCCC2)cc1", "note": "(stereo not given)", "Potency": "inactive"}
{"smiles": "CCOC(=O)c1ccc(Nc2cc(C)nc3nc(C)nn23)cc1", "Potency": "inactive"}
{"smiles": "COc1ccc(C(CNC(=O)c2ccc(S(=O)(=O)Nc3ccccc3C)cc2)N2CCOCC2)cc1", "note": "(stereo not given)", "Potency": "inactive"}
{"smiles": "Cc1cccc2cc(CN(Cc3cccs3)C(c3nnnn3C3CCCC3)C(C)C)c(=O)[nH]c12", "note": "(stereo not given)", "Potency": "11.6 µM (active)"}
{"smiles": "CCN1CCN(c2ccc(S(=O)(=O)N3CCCCC3)cc2NC(=O)c2cccc(NC(C)=O)c2)CC1", "Potency": "inactive"}
{"smiles": "O=[N+]([O-])c1cc(Br)c(O)c(/C=N/Nc2nc3ccccc3s2)c1", "Potency": "4.11 µM (active)"}
{"smiles": "CCCOP(=O)(c1ccc(N(C)C)cc1)C(O)c1cc(OC)c(OC)c(OC)c1", "note": "(stereo not given)", "Potency": "inactive"}
{"smiles": "CNS(=O)(=O)c1cccc(C(=O)OCC(=O)N2c3ccccc3NC(=O)C2(C)C)c1", "Potency": "inactive"}
{"smiles": "CSCc1nnc(NC(=O)c2ccc(S(=O)(=O)N3CCCCC3C)cc2)o1", "note": "(stereo not given)", "Potency": "20.6 µM (active)"}
{"smiles": "O=c1cc(CN2CCN(S(=O)(=O)/C=C/c3ccccc3)CC2)c2ccc(O)cc2o1", "Potency": "inactive"}
{"smiles": "Cc1cccn2c(=O)c3cc(C(=O)NCC4CCCO4)c(=N)n(Cc4ccc(F)cc4)c3nc12", "note": "(stereo not given)", "Potency": "inactive"}
{"smiles": "COc1ccc(NC(=O)CNC(=O)Cc2ccccc2)cc1OC", "Potency": "inactive"}
{"smiles": "COc1cc(NC(=O)C2=CC(c3ccco3)=NS(=O)(=O)N2C)cc(OC)c1OC", "Potency": "inactive"}
{"smiles": "CCOCCn1[nH]c2ccccc2c1=O", "Potency": "inactive"}
{"smiles": "Cc1ccccc1Nc1nc(N)nc(COC(=O)CCC(=O)c2ccc(F)cc2)n1", "Potency": "inactive"}
{"smiles": "Cc1nnc(N/N=C/C2CC=CCC2)[nH]c1=O", "note": "(stereo not given)", "Potency": "inactive"}
{"smiles": "O=C(Nc1ccccc1N1CCCC1)c1ccc(F)c(S(=O)(=O)N2CCOCC2)c1", "Potency": "inactive"}
{"smiles": "O=C(CNCc1cccs1)Nc1cc(S(=O)(=O)N2CCCC2)ccc1Cl", "Potency": "16.4 µM (active)"}
{"smiles": "N#Cc1c(-c2ccccc2)nc(SCc2ccc([N+](=O)[O-])cc2)[nH]c1=O", "Potency": "inactive"}
{"smiles": "CC(=O)N1CCCc2cc(S(=O)(=O)CCC(=O)N3CCN(c4ccccc4)CC3)ccc21", "Potency": "inactive"}
{"smiles": "C=CCn1c(SCC(=O)NC)nnc1C12CC3CC(CC(C3)C1)C2", "Potency": "inactive"}
{"smiles": "CCOC(=O)c1cccc(NC(=O)CCc2c(C)nc3ncnn3c2C)c1", "Potency": "inactive"}
{"smiles": "COc1ccc2[nH]c3c(c2c1)CCN1C(=O)C(CC(=O)NCCCN(C)C)C[C@H](C(=O)N2CCOCC2)[C@@]31CCC1CCCC1", "note": "(stereo not given in full)", "Potency": "inactive"}
{"smiles": "COc1ccccc1C(=O)NCC(=O)OCC(=O)Nc1nnc(-c2ccccc2)o1", "Potency": "inactive"}
{"smiles": "Cc1ccccc1NC(=O)NCC1CCN(Cc2cccc(Cl)c2)CC1", "Potency": "inactive"}
{"smiles": "COc1ccc(S(=O)(=O)N(C)C[C@H]2Oc3c(NC(=O)Nc4ccc5c(c4)OCO5)cccc3C(=O)N([C@H](C)CO)C[C@@H]2C)cc1", "Potency": "11.6 µM (active)"}
{"smiles": "COc1cc(CNCc2ccc3c(c2)OCO3)c([N+](=O)[O-])cc1OC", "Potency": "inactive"}
{"smiles": "Cc1cccc(NC(=O)c2sc3nc4c(c(-c5ccco5)c3c2N)CCC4)c1", "Potency": "inactive"}
{"smiles": "CCN(CC)S(=O)(=O)c1ccc(CNC(=O)CN2C(=O)NC3(CCc4ccccc43)C2=O)cc1", "note": "(stereo not given)", "Potency": "inactive"}
